Screening results deposited in PubChem BioAssay by several laboratories.
F-actin modifier – modifiers of cytoskeleton assembly. hit rate 0.18% among 91,000. HUVEC TNFa F-actin phalloidin imaging, high content. inhibition, % at 2 µM;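 active = inhibition above the batch mean plus 3 SD and confirmed as a hit by visual image inspection, cut at about 30% in these data, passing the limit was not always enough; inconclusive = above the inhibition threshold but rejected on visual inspection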
TNFa cytotox – HUVEC cytotoxicity counter-screen, TNF alpha stimulated | HUVEC TNFalpha-stimulated, Hoechst cell count, imaging | cell count reduction, % at 2 µM | hit rate 0.17% among 93,000 | AID 848;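 active = cell count reduction exceeding the screen mean by over 5 SD, scaled to untreated wells per plate, cut at about 78% in these data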;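 also: cells counted after 24 h of TNF alpha exposure following the 1 h pretreatment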
Phagocyt inh – inhibitors of macrophage phagocytosis; J774A.1 macrophage IgG-bead phagocytosis, imaging; inhibition, % at 5 µM; hit rate 0.07% among 110,000; AID 1029;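 active = inhibition above the mean of the plate negative controls plus 5 SD, cut at about 13% in these data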;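 also: phagocytic index as fraction of beads internalized from green versus red external bead signal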
E-sel TNF inh – TNF alpha driven E-selectin expression inhibition | HUVEC TNFa-induced E-selectin immunofluorescence, high content | hit rate 0.71% among 120,000 | inhibition, % at 2 µM;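 active = inhibition above the batch mean plus 3 SD, and confirmed as a hit on visual image review, cut at about 43% in these data; inconclusive = passes the inhibition cutoff but fails visual image review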
sdo1 growth – compounds rescuing growth of sdo1-depleted yeast, bone marrow failure model | S. cerevisiae sdo1-depleted JHY4D growth rescue, OD600 30 h; active compounds read high; pdr5 snq2 efflux-pump mutant strain | z-score at 10 µM | hit rate 0.21% among 140,000 | AID 817;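 active = z-score above 3 at both the 24 hr and the 30 hr optical density reads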
VCAM1 TNFa inh – reduces TNF alpha induced VCAM1 expression in HUVEC. HUVEC TNFa-induced VCAM-1 immunofluorescence, high-content imaging. inhibition, % at 2 µM. AID 802. hit rate 0.48% among 95,000;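 active = inhibition above the batch mean plus 3 SD, with images confirmed as a hit by eye, cut at about 37% in these data; inconclusive = inhibition above that limit but hit not confirmed in images; inactive = inhibition not above that limit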
Numbers stand for hits; - = inactive; ? = inconclusive; . = no result shown; [ ] = remark or other dose. In the library only some 1.2% were active in any assay of this set; here they are far more common.

SMILES | F-actin modifier | TNFa cytotox | Phagocyt inh | E-sel TNF inh | sdo1 growth | VCAM1 TNFa inh
O=C(CSc1ccc2ccccc2c1)NC1CCCc2ccccc21 (centres undefined) | . | . | . | . | - | .
Cc1cc(NCCN2CCCCC2)n2c(nc3ccccc32)c1C#N | - | - | - | 100 | - | -
Cc1cnc([N+](=O)[O-])n1CCOC(=O)NC(=O)c1cccc(F)c1 | . | . | . | - | . | .
CCSc1nnc(-c2cccs2)o1 | - | - | . | 100.0 | - | -
CCCC(C)NC(=O)c1sc2nc3n(c(=O)c2c1C)CCC3 (centres undefined) | . | . | . | - | . | .
CCC(C)NC(=O)CCc1nc2ccccc2n1-c1ccccc1 (centres undefined) | . | . | - | - | - | .
O=c1cc(O)n(-c2ccc(F)cc2)c(=S)[nH]1 | - | - | - | 71 | - | -
COc1ccc(CCNC(=O)c2ccc(N(C)S(=O)(=O)c3ccc(C)cc3)cc2)cc1OC | . | . | . | - | . | .
CCN1C/C(=C\c2cccc([N+](=O)[O-])c2)C(=O)/C(=C/c2cccc([N+](=O)[O-])c2)C1 | . | . | - | 100 | - | .
CCOc1ccc(NC(=O)COC(=O)C23CC4CC(CC(C4)C2)C3)c([N+](=O)[O-])c1 | . | . | . | 95 | - | .
CCS(=O)(=O)N1CCC(C(=O)NC2CCCCC2)CC1 | 31 | - | . | - | - | -
COc1cccc(/C=N/n2c(C)nc3ccccc3c2=O)c1O | - | - | - | - | - | -
COCCNC(=O)c1ccc(N(C)S(=O)(=O)c2ccc(OC)c(OC)c2)cc1 | - | - | . | 100 | - | -
CCN(CC)c1ccc(-c2nn3c(-c4n[nH]c5c4CCC5)nnc3s2)cc1 | - | - | . | - | - | 47.5
O=C(C1=NNC2C(=O)N(c3ccccc3)C(=O)C12)c1nc(Cl)ccc1Cl (centres undefined) | . | . | - | - | - | .
O=C(Nc1nnc(SCc2ccccc2)s1)c1cccc([N+](=O)[O-])c1 | . | . | - | 64 | - | .
CC(=O)Nc1ccc(S(=O)(=O)N(C)c2ccccc2)cc1 | . | . | - | - | - | .
O=C1/C(=C/c2cccc([N+](=O)[O-])c2)CCc2ccccc21 | . | . | - | . | - | .
O=S(=O)(c1ccc(Br)s1)N1CCN(c2ccccc2)CC1 | 36 | - | - | - | . | 84
O=C(Nc1ccccc1)N(CCc1ccncc1)C1CCCCC1 | - | - | . | 98 | . | -
CCN1CCN(S(=O)(=O)c2ccc(Br)s2)CC1 | - | . | - | - | - | -
Cc1cc(C(=O)CCl)c(C)n1-c1c(C)n(C)n(-c2ccccc2)c1=O | . | . | . | - | . | .
CCOC(=O)c1ccc(NC(=O)Cn2ncc(Cl)c(Cl)c2=O)cc1 | . | . | - | 100 | - | .
CSc1oc(-c2ccco2)nc1S(=O)(=O)c1ccccc1 | - | 82 | - | . | - | -
COCCCNC(=O)c1sc2ncnc(N3CCc4ccccc4C3)c2c1C | - | - | . | - | - | -
SMILES | F-actin modifier | TNFa cytotox | Phagocyt inh | E-sel TNF inh | sdo1 growth | VCAM1 TNFa inh
COc1ccc(OC)c(NC(=O)COC(=O)CN(C)S(=O)(=O)c2ccc(C)cc2)c1 | . | . | - | . | - | .
CCC(C(=O)OC)n1c(-c2ccccc2)nc2ccccc2c1=O (centres undefined) | . | . | . | 64 | . | .
CCCn1nc([N+](=O)[O-])c(C(C#N)c2nc3ccccc3s2)c(Cl)c1=O (centres undefined) | - | - | - | - | - | 51
COc1ccc(C)cc1S(=O)(=O)Nc1cccc(SC)c1 | - | - | - | - | - | 51.2
CN1c2ccccc2C(C)(C)C12CC(c1cccc(S(=O)(=O)N3CCCC3)c1)=NO2 (centres undefined) | . | . | - | . | - | .
COCCCNS(=O)(=O)c1ccc(Oc2ncc(C(F)(F)F)cc2Cl)cc1 | - | - | - | - | - | -
C=CCn1c(SCc2ccc(C(=O)OC)cc2)nnc1-c1sc(N)nc1C | . | . | - | - | - | .
OCCC1CN(Cc2cccc(-n3cccn3)c2)CCN1Cc1ccccc1 (centres undefined) | . | . | . | - | . | .
Cc1nnc(SCc2cn3ccsc3n2)n(N)c1=O | - | 82 | - | - | - | 62
COc1ccc(CCNC(=O)C(=O)NCc2ccc(C)cc2)cc1OC | - | - | - | 50 | - | -
CC(Sc1nnc(-c2cccs2)n1Cc1ccccc1)C(=O)NCc1ccc2c(c1)OCO2 (centres undefined) | . | - | - | 80 | - | -
CCCCOC1CC(c2ccc(OCc3ccc(OC)cc3)c(OC)c2)N(C)O1 (centres undefined) | . | . | . | - | . | .
CC[n+]1c(/C=C/C=C/N(C(C)=O)c2ccccc2)sc2cc(OC)ccc21 | . | . | 69.7[fluoresces] | . | - | .
CCOC(=O)c1ccc(CNC(=O)CCC(=O)O)cc1 | 34 | - | - | - | - | -
Cc1ccc(C(=O)/C=C/c2ccc(Br)cc2)o1 | - | - | . | - | - | -
CCOc1ccc(-n2c(O)c(/C=N/NC(=O)C3COc4ccccc4O3)c3ccccc3c2=O)cc1 (centres undefined) | . | . | - | - | - | .
CC(C)(C)NC(=O)C(c1ccc(O)cc1)N(C(=O)CCC(=O)Nc1nccs1)c1ccc(F)cc1 (centres undefined) | . | . | . | - | . | .
Cc1cc(C)c2nc(SCC(=O)N3CC(=O)Nc4ccccc43)c(C#N)cc2c1 | - | 89 | . | - | - | 100
COc1ccccc1-c1cc(C(F)(F)F)nc(S(=O)(=O)CCCC(=O)N2CCCCC2C)n1 (centres undefined) | - | - | - | . | - | 71
O=C(CSc1ncn(-c2ccccc2)n1)Nc1ccc2c(c1)OCCO2 | . | . | - | 72 | - | .
CCOc1ccccc1C(=O)N1CCN(c2cccc(Cl)c2)CC1 | - | - | - | - | - | 84
CC(=O)Nc1c(C)ccc(CNC(=O)COc2cc(C)ccc2C)c1C | . | . | - | . | - | .
CC(C)(C)NC(=O)C1N(c2cccnc2)C(=O)C2C(C(=O)Nc3ccccc3F)C3(C)C=CC21O3 (centres undefined) | 72 | - | - | - | - | -
NS(=O)(=O)c1ccc(CCNC(=O)c2cccc([N+](=O)[O-])c2)cc1 | . | . | . | - | . | .
Cc1cccc(C(=O)NNC(=O)Nc2ccccc2)c1 | . | . | . | 65 | . | .
SMILES | F-actin modifier | TNFa cytotox | Phagocyt inh | E-sel TNF inh | sdo1 growth | VCAM1 TNFa inh
Cc1cc(NC(=O)CSc2ccc3nnc(-c4ccc(F)cc4)n3n2)no1 | - | - | . | - | - | -
COc1ccc(S(=O)(=O)N(C)CC(=O)NC2CCCCC2)cc1Cl | - | - | - | - | - | -
Cc1cc([N+](=O)[O-])ccc1N(C)C | . | . | - | - | - | .
CCc1ccc2[nH]c(=O)c(CN(Cc3ccc4c(c3)OCO4)C(=O)c3ccco3)cc2c1 | - | - | . | - | - | -
Cc1nnc2n(C3CCCCC3)c(=O)c3c4c(sc3n12)CCC4 | - | - | - | . | - | -
CCOC(=O)C1(C)Oc2ccc(S(=O)(=O)CC)cc2NC1=O (centres undefined) | . | . | . | - | . | .
CC(C)(C)NS(=O)(=O)c1ccc(Oc2ncc(C(F)(F)F)cc2Cl)cc1 | 61.2 | - | - | - | - | -
Cc1ccc(/C=C/C(=O)C2C(=O)c3ccccc3C2=O)cc1 | - | - | - | 65.7 | - | -
COc1cc(CN2CCN(c3ccc(C)cc3)CC2)cc([N+](=O)[O-])c1O | - | - | - | 100 | - | -
O=C(Nc1nnc(CSCc2ccccc2F)s1)c1cccc([N+](=O)[O-])c1 | . | . | - | . | - | .
CCOc1ccc(C=O)cc1CN1CCCCC1 | - | 84 | - | - | - | 95
Cc1cc(-n2c(C)cc(C(=O)CN3C(=O)NC4(CCCCC4)C3=O)c2C)no1 | - | 89.8 | - | - | - | -
O=C(C1CCCO1)N1CCN(c2c3c(nc4cc(-c5ccc(F)cc5)nn24)CCC3)CC1 (centres undefined) | - | - | - | 65 | - | -
CCNc1ccc(C(=O)NN=C2CCCC2)cc1[N+](=O)[O-] | . | . | . | - | . | .
